The record followed here is PubChem BioAssay (NCATS).

Inconclusive results are not listed. The source made the active and inactive calls. Calls come from the whole dose curve; as a rule, active = well fitted curve in the direction sought with a large enough effect; inconclusive = small, poorly fitted or top-dose-only effect, or another doubt; inactive = no such curve, though single readings can be large; an effect the other way counts as inactive or inconclusive.

Test [1] in a line: qHTS assay for measurement of the activity of small molecule inhibitors on Zika virus induced Caspase-3 activity in human astrocytoma cells (AID 1224859). In short, it runs like this: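 Readout is luminescence from Caspase-Glo 3/7 added after a 6 h ZIKV infection (2 FFU/cell) of compound-pretreated (1 h) SNB-19 cells; data expressed as % inhibition versus uninfected and infected wells.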

Test [2] in a line: qHTS assay to identify small molecule inhibitors of chordoma cells - UCH-1 (AID 1259355). Note: nearly all actives have a fitted effect of over 55% in size. Note: potency is the fitted concentration of half-maximal effect; series mostly up to about 46 µM. In short, it runs like this: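 Cells (800/well) were seeded and left overnight at 37 C, 5% CO2, then treated with drugs at 15 concentrations plus a combination mix of auranofin, camptothecin, doxorubicin, rubitecan and topotecan. Viability after 48hr was read by CellTiter-Glo luminescence.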
A general note: Quantitative high-throughput screening tests each substance at several concentrations.

The nature of test [3]: qHTS assay to identify small molecule inhibitors of chordoma cells - UCH-2 (AID 1259356). Note: series mostly up to about 46 µM.
Test [4] in a line: P-glycoprotein substrates identified in KB-8-5-11 adenocarcinoma cell line, qHTS therapeutic library screen (AID 1346987). Note: nearly all actives have a fitted effect of over 65% in size. Note: potency is the fitted concentration of half-maximal effect. In short, it runs like this:
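KB-8-5-11: colchicine-selected sub-line of KB-3-1 over-expressing P-gp; assay medium lacked colchicine. 72 h drug exposure at 37 degree C, CellTiter-Glo.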

Test [5] is described as follows: NS1 protein of Zika virus - qHTS assay to identify small molecule inhibitors in human HEK 293 cells (AID 1347053). Note: series mostly up to about 46 µM; nearly all actives have a fitted effect of over 55% in size. In short, it runs like this:
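Inhibition of NS1 expression was scored in HEK 293 cells given compound 1 h ahead of MR766 virus (MOI = 0.5). Following 24 h at 37 C, two anti-NS1 antibodies generated a TR-FRET signal, scaled between uninfected and infected controls.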

Test [6] in a line: qHTS of pediatric cancer cell lines to identify multiple opportunities for drug repurposing: Primary screen for TC32 cells (AID 1347089). Note: nearly all actives have a fitted effect of over 60% in size. In short, it runs like this: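 qHTS, TC32, 48 h drug treatment, CellTiter-Glo luminescence as a proxy for metabolically active cells; primary top concentration 46 µM (MIPE 11-pt, NPC 8-pt); confirmatory 11-pt.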
Test [7] in a line: qHTS of pediatric cancer cell lines to identify multiple opportunities for drug repurposing: Primary screen for DAOY cells (AID 1347090). Note: series mostly up to about 46 µM; nearly all actives have a fitted effect of over 55% in size. In short, it runs like this: (§1)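 Viability measured as metabolically active cells via CellTiter-Glo luminescence following 48 hours of compound exposure, 11-point dilutions in confirmatory testing. 500-1,000 cells/well plated 5 hours before dosing; controls were DMSO and 2.3 µM bortezomib.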

The nature of test [8]: qHTS of pediatric cancer cell lines to identify multiple opportunities for drug repurposing: Primary screen for SJ-GBM2 cells (AID 1347091). In short, it runs like this:
as §1

A short description of test [9]: qHTS of pediatric cancer cell lines to identify multiple opportunities for drug repurposing: Primary screen for A673 cells (AID 1347092). Note: nearly all actives have a fitted effect of over 45% in size. In short, it runs like this: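 Luminescence from CellTiter-Glo, taken after 15 min at room temperature, served as the proxy for metabolically active cells following 48 h treatment. Both potency and efficacy were taken from curves fitted to the titration data.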

The nature of test [10]: qHTS of pediatric cancer cell lines to identify multiple opportunities for drug repurposing: Primary screen for SK-N-MC cells (AID 1347093). Note: series mostly up to about 46 µM. In short, it runs like this: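 Metabolically active cells were quantified by ATP-dependent luminescence (CellTiter-Glo, 15 min at room temperature) following 48 h treatment. Cells had been plated at 500-1,000 per well and settled for 5 h beforehand.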

Test [11] is described as follows: qHTS of pediatric cancer cell lines to identify multiple opportunities for drug repurposing: Primary screen for BT-37 cells (AID 1347094). Note: series mostly up to about 57 µM. In short, it runs like this:
(§2)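 Quantitative HTS format: each compound titrated (MIPE 11 points from 0.78 nM, NPC 8 points from 0.59 nM) onto cells plated 5 hours earlier. After 48 h at 37 degrees C, CellTiter-Glo luminescence was recorded.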

Test [12] in a line: qHTS of pediatric cancer cell lines to identify multiple opportunities for drug repurposing: Primary screen for NB-EBc1 cells (AID 1347095). In short, it runs like this: as §2

As for `CC(=O)O[C@H]1C[C@@H]2CC[C@@H]3[C@H](CC[C@@]4(C)[C@H]3C[C@H]([N+]3(C)CCCCC3)[C@@H]4OC(C)=O)[C@@]2(C)C[C@@H]1N1CCCCC1`, the call in [1] was inactive. The Potency entry in [2], in test [3], in test [4], in [5], in [6] and in [7] was “inactive” in each case. Besides, the Potency result in test [8], in [9], in [10] and in [11] was “inactive” in each case.

`CCCCCCCCCCCCCCCC(=O)O`: in [1], the call was inactive. Besides, the Potency entry in test [2], in test [3], in test [4], in [5], in test [6] and in test [7] was “inactive” each time. In addition, the Potency result in test [8], in test [9], in test [10], in test [11] and in test [12] was “inactive” each time.

Regarding `C=CCN1CCc2nc(N)sc2CC1`, the call in test [1] was inactive. The Potency entry in test [2], in test [3], in [4], in [5], in test [6] and in [7] was “inactive” throughout. Besides, the Potency entry in test [8], in [9], in test [10], in [11] and in test [12] was “inactive” each time.

Turning to `CC(=O)OCC(=O)[C@H]1CC[C@H]2[C@@H]3CCC4=CC(=O)CC[C@]4(C)[C@H]3CC[C@]12C`, the call in test [1] was inactive. For the same compound, the Potency entry in test [2], in test [3], in test [5], in [6], in test [7] and in test [8] was “inactive” each time. Further, the Potency result in test [9], in test [10] and in [11] was “inactive” each time. In addition, the Potency in test [4] is 7.31 µM (active).

As to `COc1ccc(CCN(C)CCCN2CCc3cc(OC)c(OC)cc3CC2=O)cc1OC`, the result in test [1] was inactive. Moreover, the Potency result in [2], in [3], in test [4], in test [5], in [6] and in test [7] was “inactive” throughout. Besides, the Potency result in test [8], in test [9], in test [10] and in [11] was “inactive” in each case.

For `Cc1cccc(C)c1NC(=O)CN1CCCC1`, the result in [1] was inactive. The Potency entry in [2], in [3], in test [4], in test [5], in [6] and in test [7] was “inactive” in each case. Besides, the Potency entry in [8], in test [9], in [10], in test [11] and in test [12] was “inactive” in each case.

As to `CCCCCCCCCCCCSCCOCCO`, the result in test [1] was inactive. The Potency entry in test [2], in test [3], in test [4], in test [5], in [6] and in [7] was “inactive” each time. Besides, the Potency result in test [8], in test [9], in [10], in test [11] and in test [12] was “inactive” in each case.

`O[C@@H](c1cc(C(F)(F)F)nc2c(C(F)(F)F)cccc12)[C@H]1CCCCN1`: the compound was classed as inactive in test [1]. For the same compound, in test [2], the Potency is 35.5 µM (active). For the same compound, in test [3], the Potency result is “inactive”.

Regarding `COP(=O)(OC)OC(c1ccc(Cl)cc1)P(=O)(OC)OC` (centres undefined), the outcome in test [1] was inactive. The Potency result in test [2], in [3], in test [4], in [5], in [6] and in test [7] was “inactive” throughout. For the same compound, the Potency entry in test [8], in test [9], in test [10], in test [11] and in test [12] was “inactive” each time.

Take `CC(C)Nc1cccnc1N1CCN(C(=O)c2cc3cc(NS(C)(=O)=O)ccc3[nH]2)CC1`: in test [1], the compound was called inactive. The Potency entry in test [2], in [3], in [4], in test [5], in [6] and in test [7] was “inactive” in each case. Besides, the Potency result in test [8], in test [9], in test [10], in [11] and in test [12] was “inactive” throughout.

Consider `CC(C)Cc1ccc(CC(=O)O)cc1`, for which the compound was classed as inactive in test [1]. Besides, the Potency result in test [2], in test [3], in test [4], in [5], in test [6] and in test [7] was “inactive” each time. The Potency entry in test [8], in test [9], in [10], in test [11] and in test [12] was “inactive” in each case.

For the compound `C[C@@H](O)[C@H]1C(=O)N2C(C(=O)O)=C([C@H]3CCCO3)S[C@H]12`, in [1], the outcome was inactive. Moreover, the Potency entry in test [2], in test [3], in test [4], in [5], in test [6] and in test [7] was “inactive” each time. In addition, the Potency entry in test [8], in test [9], in [10] and in [11] was “inactive” each time.

Consider `NS(=O)(=O)Cc1noc2ccccc12`, for which, in [1], the compound was called inactive. The Potency entry in test [2], in test [3], in [4], in test [5], in test [6] and in test [7] was “inactive” each time. The Potency result in test [8], in test [9], in test [10] and in test [11] was “inactive” in each case.

For the compound `NS(=O)(=O)c1cc2c(cc1Cl)NC(CC1CCCC1)NS2(=O)=O` (centres undefined), in test [1], the result was inactive. Further, the Potency entry in test [2], in test [3], in [4], in [5], in test [6] and in test [7] was “inactive” throughout. In addition, the Potency entry in test [8], in [9], in test [10], in test [11] and in test [12] was “inactive” in each case.

As to `CC(C)(Cc1c[nH]c2ccccc12)NCC(O)COc1ccccc1C#N` (centres undefined), in [1], the compound was called inactive. The Potency entry in test [2], in [3], in test [4], in test [5], in test [6] and in test [7] was “inactive” each time. Moreover, the Potency entry in [8], in [9], in test [10] and in [11] was “inactive” throughout.

Turning to `Nc1nc(N)c(-c2ccccc2)s1`, the compound was called inactive in test [1]. Also, the Potency entry in [2], in test [3], in [4], in [5], in test [6] and in test [7] was “inactive” in each case. Also, the Potency result in test [8], in [9], in test [10], in test [11] and in test [12] was “inactive” each time.

On to `NS(=O)(=O)c1cc(C(=O)O)cc(N2CCCC2)c1Oc1ccccc1`, for which the call in test [1] was inactive. In addition, the Potency entry in test [2], in [3], in test [4], in [5], in [6] and in test [7] was “inactive” each time. Besides, the Potency entry in test [8], in test [9], in test [10], in [11] and in test [12] was “inactive” each time.

In the case of `O=[N+]([O-])c1cccc(S(=O)(=O)NCCNS(=O)(=O)c2cccc([N+](=O)[O-])c2)c1`, the result in test [1] was inactive. The Potency result in [2], in test [3], in test [4], in test [5], in test [6] and in test [7] was “inactive” in each case. Besides, the Potency entry in test [8], in test [9], in [10], in test [11] and in test [12] was “inactive” each time.

With `CCC(Cc1c(I)cc(I)c(N)c1I)C(=O)O` (centres undefined), in [1], the outcome was inactive. For the same compound, the Potency result in test [2], in test [3], in [4], in test [5], in test [6] and in test [7] was “inactive” in each case. Moreover, the Potency result in [8], in test [9] and in test [11] was “inactive” each time.

Regarding `CC(CNC1CCCCC1)OC(=O)c1ccccc1` (centres undefined), the call in [1] was inactive. In addition, the Potency entry in test [2], in [3], in test [4], in test [5], in [6] and in test [7] was “inactive” in each case. Further, the Potency entry in test [8], in test [9], in test [11] and in test [12] was “inactive” in each case.

For the compound `CCOc1ccc(NC(C)=O)cc1`, the result in test [1] was inactive. Further, the Potency result in test [2], in test [3], in [4], in test [5], in test [6] and in test [7] was “inactive” in each case. The Potency result in test [8], in test [9], in test [10], in test [11] and in test [12] was “inactive” in each case.
